Experimental data taken from PubChem BioAssay AID624330 (Southern Research Specialized Biocontainment Screening …, 2012).
The campaign covered roughly 340,000 compounds. About 2,100 (0.62%) were called active.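 How the source made its calls: active means first-screen hits whose inhibition reached a set limit at any dose in the follow-up dose series; inconclusive means inhibition above the set first-screen limit but never retested; inactive means the rest.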 Only a sample is shown. Results with a measured potency or affinity are listed apart.

Molecular target: Rac GTPase-activating protein 1 (Homo sapiens) (UniProt Q9H0H5)
Experiment: MgcRacGAP GTPase-activating activity inhibitors, confirmation, biochemical, ADP Hunter fluorescence, primary and confirmatory (AID 624330);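 further: fluorescence reports GDP produced by GAP-driven GTP hydrolysis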
Details: MgcRacGAP-stimulated Rac1 GTP hydrolysis, at 30 µM, active compounds read high, GST-tagged Rac1 F28L mutant substrate

Sequence of Rac GTPase-activating protein 1 (Homo sapiens) (Q9H0H5 whole entry, looked up): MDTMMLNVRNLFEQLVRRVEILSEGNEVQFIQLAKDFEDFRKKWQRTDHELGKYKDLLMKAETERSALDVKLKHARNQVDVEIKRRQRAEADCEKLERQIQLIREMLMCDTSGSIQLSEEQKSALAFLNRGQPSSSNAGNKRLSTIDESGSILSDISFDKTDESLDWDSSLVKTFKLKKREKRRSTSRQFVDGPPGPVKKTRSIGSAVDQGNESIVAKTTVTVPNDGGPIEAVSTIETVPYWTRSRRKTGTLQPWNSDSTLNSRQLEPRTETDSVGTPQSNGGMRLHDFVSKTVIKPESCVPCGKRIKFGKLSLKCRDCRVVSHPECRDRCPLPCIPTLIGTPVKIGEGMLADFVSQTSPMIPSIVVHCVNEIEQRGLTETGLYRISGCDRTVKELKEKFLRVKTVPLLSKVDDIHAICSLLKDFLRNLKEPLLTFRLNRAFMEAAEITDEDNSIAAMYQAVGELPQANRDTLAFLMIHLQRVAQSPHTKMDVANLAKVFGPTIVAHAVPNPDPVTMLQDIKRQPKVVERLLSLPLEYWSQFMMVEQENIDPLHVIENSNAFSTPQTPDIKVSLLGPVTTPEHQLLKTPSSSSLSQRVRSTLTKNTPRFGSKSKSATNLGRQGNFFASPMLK

inhibition, inactive:
CC(C)(C)C(=O)NC(=S)NNC(=O)C(c1ccccc1)c1ccccc1 6.5%
O=C(O)CC/C(=N/NC(=O)CNC(=O)c1ccc2c(c1)OCCO2)c1ccccc1 3.51%
CCOC(=O)C(=O)Nc1cccc(C(=O)OCC)c1 -6.93%
COc1ccc(/C=N/NC(=O)Nc2cccc3nsnc23)cc1 -1.96%
COc1ccc(C=NNC(=O)c2ccccc2NS(=O)(=O)c2cccs2)cc1O 12.1%
O=C(NN=Cc1cc(Br)c(O)c(Br)c1)c1ccccc1NS(=O)(=O)c1cccs1 15.4%
CC(NC(=O)c1ccccc1)C(=O)N/N=C/c1ccc(O)cc1 (stereo not drawn) 27%
COc1ccc(/C=N/NC(=O)Nc2cccc3nsnc23)cc1OC 6.64%
COc1cc(C=NNC(=O)c2ccccc2NS(=O)(=O)c2cccs2)cc(OC)c1O 9.93%
COc1ccccc1/C=N/NC(=O)C(NC(=O)c1ccccc1)=C(C)C 4.44%
O=C(NN=Cc1c(F)cccc1F)c1ccccc1NS(=O)(=O)c1cccs1 3.9%
COc1ccc(-c2cc(-c3ccccc3)nc(N3CCCC3)n2)cc1OC 3.15%
Cc1cc(C)c(C)c(S(=O)(=O)NCCCN2CCCC2=O)c1C 5.47%
CC(C)(C)c1ccc(N2C(=O)CC(c3ccccc3)C2=O)cc1 (stereo not drawn) 4.86%
Cc1nc(N2CCN(C(=O)c3ccco3)CC2)c(C#N)c2c1CCCC2 5.84%
CCOC(=O)N1CCN(Cc2ccc3c(c2)OCO3)CC1 11.9%
COc1cc(C(=O)N2CCN(Cc3ccc4c(c3)OCO4)CC2)cc(OC)c1OC 13.3%
COc1cccc(C(=O)N2CCN(Cc3ccc4c(c3)OCO4)CC2)c1OC 9.39%
Cc1cc(C)cc(C(=O)N2CCN(Cc3ccc4c(c3)OCO4)CC2)c1 0.95%
COc1cc(OC)cc(C(=O)N2CCN(Cc3ccccc3C(F)(F)F)CC2)c1 11.6%
COc1ccccc1C(=O)N1CCN(Cc2ccc3c(c2)OCO3)CC1 2.13%
COc1cccc(C(=O)N2CCN(Cc3ccccc3Br)CC2)c1 21.5%
CCOCC(=O)N1CCN(Cc2ccc3c(c2)OCO3)CC1 -16%
Cc1ccccc1NC(=O)N1CCCC1C(=O)NCc1cccs1 (stereo not drawn) 11.4%
CC(=O)Nc1ccc(CN2CCc3c([nH]c4ccccc34)C2C(C)(C)C)cc1 (stereo not drawn) 6.78%
CCCc1n[nH]c2c1/C(=N/O)CC(c1ccccc1)C2 (stereo not drawn) 12.8%
COc1cc(C)c(S(=O)(=O)N2CCCC2)cc1C 4.75%
CN(Cc1ccccc1)C(=O)COC(=O)c1ccc(S(=O)(=O)N(C)C)cc1 9.46%
O=C1C=C(c2ccccc2)C(O)(c2ccccc2)C1 (stereo not drawn) 4.42%
CC1CN(C(=O)CS(=O)(=O)Cc2ccc(Cl)cc2)CC(C)O1 (stereo not drawn) 6.85%
O=C(/C=C/Nc1ccc(F)cc1)c1ccc(Oc2ncccn2)cc1 10.5%
CCCCNS(=O)(=O)c1ccc2nc(SCC(=O)Nc3sccc3C#N)[nH]c2c1 4.59%
COC(=O)C1CCN(C(=O)Cc2ccc(OC)c(OC)c2)CC1 -0.01%
O=C(Cc1cccs1)Nc1nnc(Cc2ccccc2)s1 22.3%
COc1ccc(Cc2nnc(NC(=O)Cc3cccs3)s2)cc1OC 4.75%
CC1=NNC(=O)C1CC(=O)N/N=C(\C)c1cccs1 (stereo not drawn) 3.05%
O=C(CCN1C(=O)c2cccc3cccc(c23)C1=O)Nc1ccccc1 2.77%
CN1C(=O)CSC1=Nc1ccc(F)cc1 4.45%
C=CCN1C(=O)CSC1=Nc1cccc(O)c1 3.76%
COc1ccc(N=C2SCC(=O)N2c2ccc(OC)cc2)cc1 -0.28%
C=CCN1C(=O)CSC1=Nc1ccc(C(=O)O)cc1 6.53%
O=C(NCCN1C(=O)S/C(=C\c2ccccc2Cl)C1=O)C1=COCCO1 3.87%
COc1cc2c(cc1OC)C(C)N(C(=S)Nc1ccccc1)CC2 (stereo not drawn) 7.46%
NC(c1ccncc1)c1ccc(Cl)cc1 (stereo not drawn) 13.9%
COC(=O)c1cccc(N2C(=O)c3ccccc3S2(=O)=O)c1 0.68%
O=C(O)c1cccc(N2CCCC2)c1 15.6%
O=C(O)c1cccc(N2CCCC2=O)c1 5.07%
COC(=O)c1cccc(N2CCCC2=O)c1 9.18%
CCCN(CCC)Cc1c(C(=O)N/N=C/CCc2ccccc2)nnn1-c1nonc1N 11.3%
Nc1ncc2c(n1)CCN(c1ccc([N+](=O)[O-])cc1)C2 7.74%
CC[C@H](C)[C@@H](C(=O)N1CCNCC1)n1cc([C@@H](N)CC(C)C)nn1 0.32%
O=C(O)c1cccc(N/N=C/c2cn(-c3ccccc3)nc2-c2cccs2)c1 3.09%
CN(C)c1ccc(/C=N/Nc2cccc(C(=O)O)c2)cc1 -3.06%
Cc1ccsc1/C=N/NC(=O)Nc1ccccc1 1.94%
O=C(O)c1cccc(N/N=C/c2cccc3ccccc23)c1 8.13%
CC(C)(C)c1ccc(/C=N/Nc2cccc(C(=O)O)c2)cc1 6.23%
O=C(O)c1cccc(N/N=C/c2ccc(-c3ccccc3)cc2)c1 -7.28%
Cc1ccc(NC(=O)CN2C(=O)NC3(CCc4ccccc43)C2=O)cc1 (stereo not drawn) -6.82%
CC(=O)c1ccc(NC(=O)CN2C(=O)NC3(CCc4ccccc43)C2=O)cc1 (stereo not drawn) 1.63%
CCOc1cccc(NC(=O)c2ccc(S(=O)(=O)N3CCCC3)cc2)c1 3.15%
O=S(=O)(c1ccccc1)c1nc(-c2ccco2)oc1NCCCN1CCOCC1 8.7%
O=C(/C=C/c1ccc(Cl)cc1Cl)Nc1cccc(S(=O)(=O)NC2=NCCCCC2)c1 5.67%
Nc1cc(Cl)ccc1Oc1ccc(Cl)cc1 0.58%
Nc1cc(Cl)ccc1Oc1ccccc1 11.6%
COc1ccc(C(=O)COC(=O)CNC(=O)c2ccccc2)cc1F 4.02%
CCOC(=O)c1cnc(SCC(=O)Nc2cc(OC)ccc2OC)nc1N 3.73%
CSCCC(NC(=O)c1ccccc1Cl)C(=O)NCc1ccncc1 (stereo not drawn) 6.71%
CC1CCCN(CCCOc2ccccc2-c2ccccc2)C1 (stereo not drawn) 18.1%
CC1CCCN(CCOc2ccc(Br)cc2)C1 (stereo not drawn) 12%
O=C(/C=C/c1ccco1)NCC1CCCO1 (stereo not drawn) 19.1%
CC(C)(C)C(=O)Cn1c(=O)n(-c2ccc(F)cc2F)c(=O)c2sccc21 13.1%
CNC(=S)N1N=C(c2ccc(C)cc2)CC1c1ccc(OC)c(OC)c1 (stereo not drawn) 2.99%
CC(=O)C[C@H]1c2cc(C(F)(F)F)ccc2S(=O)(=O)N1c1ccc(N(C)C)cc1 16.3%
COC(=O)C[C@H]1c2cc(F)ccc2S(=O)(=O)N1c1ccc(N(C)C)cc1 22.8%
COc1ccc(-n2ncc3c2CC(C)(C)CC3NC(=O)CCn2cncn2)cc1 (stereo not drawn) 4.79%
COc1ccc(-n2c(=O)c3c(C)c(C)sc3n(Cc3cccc(F)c3)c2=O)c(OC)c1 9.42%
CC(=O)Nc1cccc(NC(=O)c2ccccc2OCc2ccccc2)c1 9.89%
CC(=O)Nc1ccc(NC(=O)Nc2ccccc2)cc1 -3.27%
CC(C)(C)CC(=O)Nc1ccc(C(N)=O)cc1 5.87%
Cc1ccc(S(=O)(=O)Nc2ccc(Nc3ccccc3)cc2)cc1 24.2%
Cc1cccc(NC(=O)CC(C)(C)C)c1 5.55%
CC(=O)Nc1ccc(NS(=O)(=O)c2ccccc2)cc1 5.08%
CC(=O)Nc1ccccc1 3.65%
O=C(Nc1ccccc1)c1ccccc1OCc1ccc(F)cc1 13.5%
COc1cc(-c2ccccc2)[nH]c(=S)n1 9.57%
CC(Sc1nc(=O)cc(N)n1CCc1ccccc1)C(=O)NCc1ccccc1 (stereo not drawn) 3.88%
COc1cccc(NC=C2C(=O)OC(C)(C)OC2=O)c1 6.91%
Cc1cc(C(=O)NNC(=S)NCC2CCCO2)cs1 (stereo not drawn) 9.6%
COc1ccc2c(CC(=O)Nc3nc(C)cs3)coc2c1 7.58%
Cc1ccc(C(=O)N(CC(=O)Nc2ccc(Cl)c(Cl)c2)Cc2ccco2)cc1 2.86%
O=C(CSc1nc(C(F)(F)F)cc(=O)[nH]1)N1CCCCCC1 -0.68%
CC(C)Cn1c(SCC(=O)c2ccc(Cl)s2)nnc1-c1ccco1 11.6%
CC1CC(C)CN(c2cc(=O)n(Cc3ccc(F)cc3)c(=O)[nH]2)C1 (stereo not drawn) 6.97%
COc1ccc(NC(=O)CN(C)S(=O)(=O)c2cccs2)cc1 16%
CCOC(=O)c1nn(-c2ccccc2F)c(-c2ccccc2)c1C(=O)c1ccccc1 5.32%
Cc1cccc(NC(=O)c2ccccc2C(=O)O)c1 3.78%
O=C(O)c1ccccc1C(=O)Nc1ccc(Br)c(C(F)(F)F)c1 8.86%
O=C(O)c1ccccc1-c1ccccc1C(=O)Nc1ccccc1 8.32%
O=C(O)c1ccccc1C(=O)Nc1ccccc1 -1.51%
CC(=O)c1ccc(NC(=O)C(C)OC(=O)COc2ccc(C#N)cc2)cc1 (stereo not drawn) 3.94%
O=C(Nc1ccc(Nc2ccccc2)cc1)C(Cl)Cl 25.5%
CC(C)C(=O)Nc1ccc(C(=O)c2ccccc2)cc1 4.76%
CC(OC(=O)COc1ccc(Nc2ccccc2)cc1)C(=O)N(C)c1ccccc1 (stereo not drawn) 24.6%
